Data as given in the supplement of paper PMC10477191.
± gives the standard deviation of the averaged measurements.

Tested on: Drosophila virilis antennal basiconic sensillum AB3
Assay: odor-evoked OSN spike response (post minus pre-stimulus); higher = stronger neuronal excitation
Settings: odor dilution: 10^-4
Procedure: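 Single sensillum recordings from antennal basiconic sensilla of D. virilis. A 500 ms pulse of odorant (10^-4 in mineral oil or DMSO) was delivered; the response is the change in spike frequency between the 1 s pre- and post-stimulus windows (spikes/s).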

SMILES | odor-evoked OSN spike response
CC(C)=O [acetone] | 92.2 ± 20 spikes/s
